Reference: PubChem BioAssay (NCATS)
Results filed as inconclusive are left out. Activity calls are given as the source filed them. Calls follow the shape of the full dose curve.

Target: Peroxisome proliferator-activated receptor delta (Homo sapiens) (UniProt Q03181)
Assay: qHTS assay for small molecule agonists of peroxisome proliferator-activated receptor delta signaling (AID 588534);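 also: 0% = DMSO basal wells and 100% = positive control agonist at 10 µM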
Conditions: HEK293T PPARdelta-UAS-bla, beta-lactamase ratio, 18 h; series mostly up to 76.7 µM; activation: at the top concentration
Method in brief: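 EC50 and efficacy values derive from Hill fits of a concentration series in a beta-lactamase reporter cell assay. Exposure is 18 hrs at 37 C, with CCF4 fluorescence as the readout.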

Sequence of Peroxisome proliferator-activated receptor delta (Homo sapiens) (Q03181 whole entry, looked up): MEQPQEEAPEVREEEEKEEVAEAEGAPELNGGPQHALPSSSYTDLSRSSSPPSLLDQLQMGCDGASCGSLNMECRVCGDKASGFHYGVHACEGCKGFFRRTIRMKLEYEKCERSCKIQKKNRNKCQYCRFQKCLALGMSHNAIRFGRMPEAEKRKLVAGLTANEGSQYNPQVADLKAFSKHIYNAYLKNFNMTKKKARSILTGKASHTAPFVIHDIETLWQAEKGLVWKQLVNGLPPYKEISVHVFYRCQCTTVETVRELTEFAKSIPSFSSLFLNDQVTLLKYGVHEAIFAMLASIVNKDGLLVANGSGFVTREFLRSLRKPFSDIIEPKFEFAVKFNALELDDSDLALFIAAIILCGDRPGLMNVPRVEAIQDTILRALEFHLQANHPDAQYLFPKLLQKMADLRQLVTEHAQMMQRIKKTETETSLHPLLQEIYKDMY

Question: `CCCCCCN` was tested. Which “activation” value did it give?
Answer: The value was 2.91% (inactive).

Question: Which “activation” value does the source give for `CC(=O)Nc1cccc(C)c1` here?
Answer: The value was 0.0454% (inactive).

Question: How did the “activation” value turn out when `CC(C)(C)C1CCC(O)CC1` (stereo not drawn) was run?
Answer: Its value is -2.25% (inactive).

Question: `ClCCl` was tested. Which “activation” value did it give?
Answer: Its value is 1.34% (inactive).

Question: `O=C(Cl)c1ccc([N+](=O)[O-])cc1` was tested. Which “activation” value did it give?
Answer: The value was -1.98% (inactive).

Question: For `COC(=O)C(C)Oc1ccc(Oc2ncc(C(F)(F)F)cc2Cl)cc1` (stereo not drawn), which “activation” value is on record?
Answer: Its value is -11.1% (inactive).

Question: How did the “activation” value turn out when `O=[N+]([O-])c1cccc(C(F)(F)F)c1` was run?
Answer: Its value is 2.45% (inactive).

Question: For `CCCC=O`, which “activation” value is on record?
Answer: The value was 3.07% (inactive).

Question: How did the “activation” value turn out when `CCOc1ccc(NC(C)=O)cc1N` was run?
Answer: The value was -6.06% (inactive).

Question: `Cc1ccc(S(=O)(=O)NCl)cc1` was tested. Which “activation” value did it give?
Answer: Its value is -2.48% (inactive).

Question: How did the “activation” value turn out when `CCCCC(CC)C(=O)OCCOCCOCCOC(=O)C(CC)CCCC` (stereo not drawn) was run?
Answer: The value was -9.72% (inactive).

Question: Which “activation” value does the source give for `CC(C)Nc1ccccc1` here?
Answer: Its value is 11.5% (inactive).

Question: `CC(C)(C)C(O)/C(=C\c1ccc(Cl)cc1)n1cncn1` (stereo not drawn) was tested. Which “activation” value did it give?
Answer: Its value is -4.73% (inactive).

Question: Which “activation” value does the source give for `CC(C)(O)C(=O)O` here?
Answer: The value was -0.367% (inactive).

Question: `Nc1ccc(Cl)cc1[N+](=O)[O-]` was tested. Which “activation” value did it give?
Answer: Its value is 7.61% (inactive).

Question: For `c1ccsc1`, which “activation” value is on record?
Answer: Its value is 0.747% (inactive).

Question: For `CCCCOC(=O)c1ccccc1`, which “activation” value is on record?
Answer: Its value is 0.106% (inactive).

Question: Which “activation” value does the source give for `CCCCCCCCCCCCN` here?
Answer: Its value is 1.33% (inactive).

Question: For `CCCCOCCOCCOC(C)=O`, which “activation” value is on record?
Answer: The value was -2.3% (inactive).

Question: `CC1=CC2C3CC(C=C3C)C2C1` (stereo not drawn) was tested. Which “activation” value did it give?
Answer: The value was 3.19% (inactive).

Question: For `O=CC(=O)c1ccccc1`, which “activation” value is on record?
Answer: Its value is 12.3% (inactive).

Question: `C=CCCCC` was tested. Which “activation” value did it give?
Answer: Its value is 3.86% (inactive).

Question: `CCCC(=O)OC(=O)CCC` was tested. Which outcome did it give?
Answer: The outcome was “inactive”.

Question: For `c1ccc2n[nH]nc2c1`, which “activation” value is on record?
Answer: Its value is 3.95% (inactive).

Question: For `NC(=O)c1ccccc1[N+](=O)[O-]`, which “activation” value is on record?
Answer: Its value is 9.96% (inactive).

Question: Which “activation” value does the source give for `O=[N+]([O-])c1ccc(Cl)cc1Cl` here?
Answer: The value was 4.65% (inactive).

Question: How did the “activation” value turn out when `CCCCOCCOCCOCCO` was run?
Answer: The value was 1.78% (inactive).

Question: For `CCNC(=S)NCC`, which “activation” value is on record?
Answer: Its value is 5.71% (inactive).

Question: With `C/C(=C\C(C)CC(C)CC(C)C)C1CC(=O)OC1=O` (stereo not drawn) as the compound, how does the “activation” value read?
Answer: Its value is -2.11% (inactive).

Question: `O=C(O)c1cc(Cl)cc(Cl)c1` was tested. Which “activation” value did it give?
Answer: Its value is 10.7% (inactive).

Question: How did the “activation” value turn out when `O=[N+]([O-])C(CO)(CO)CO` was run?
Answer: Its value is 0.0302% (inactive).

Question: For `O=C(O)c1ccc(C(=O)O)cc1`, which outcome is on record?
Answer: The outcome was “inactive”.

Question: How did the “activation” value turn out when `C=C(C)C(=O)OCCCCCCCCCCCCCCCC` was run?
Answer: The value was 4.79% (inactive).
